Screening data deposited in PubChem BioAssay by several laboratories.
Rows were chosen to be rich in hits. Some 2% of all compounds tested hit in one or more screens of this group.
Shn3 3UTR inh – reduction of Shn3 3'UTR firefly luciferase signal, primary screen, Schnurri-3 inhibitor project, cell-based, Clone20 osteoblasts, set 2; Clone20 osteoblast Shn3 3'UTR firefly luciferase, 24 h; 0.52% of 360,000 active; inhibition, % at 12.5 µM;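 active means mean inhibition of at least 75% with every replicate also reaching 75%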;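 further: 0% = median of neutral control wells and 100% = pilot-screen positive control compound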
Beta cell apopt – inhibitors of cytokine-induced beta cell apoptosis, primary screen, luminescence; 0.8% of 300,000 active; INS-1E cytokine-induced death, ATP luminescence, 48 h; percent of positive-control rescue, neutral wells zero; AID 435005, 2010; protection from apoptosis, % (no concentration beside the values);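 active means Every replicate reaches about 75%, or at least half do and their mean reaches it too, limit read from the data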;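 further: 0% = cytokine-treated negative control wells and 100% = positive control rescue; higher means more ATP so stronger rescue from cytokine killing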
697 NFkB inh – inhibitors of PMA/ionomycin-induced NF-kB reporter, 697 cells, primary screen, B-cell NF-kB inhibitor project, cell-based, luminescence, uHTS; 697 B-cell NF-kB luciferase reporter, 16 h; inhibition, % at 4 µM; 0.33% of 330,000 active; AID 435022, 2010; in the data active means inhibition above about 35%
Jurkat NFkB inh – inhibitors of induced NF-kB luciferase reporter, primary screen, TCR NF-kB activation inhibitor project, cell-based, luminescence, uHTS; inhibition, % at 4 µM; 0.53% of 330,000 active; AID 435003, 2010; Jurkat, PMA/ionomycin-induced NF-kB luciferase reporter; in the data active means inhibition above about 50%
Calb FLC – C. albicans growth inhibition with fluconazole, primary screen, CaCi-2 strain, Alamar Blue fluorescence; C. albicans CaCi-2 (fluconazole-resistant clinical isolate) + fluconazole, 48 h; 0.57% of 300,000 active; growth inhibition, % (no concentration beside the values);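 active means growth inhibition above about 58% in most replicates, limit read from the data, passing the limit was not always enough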;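 further: all wells also contain fluconazole at 8 µg/ml as a sub-toxic cotreatment; 0% = median of DMSO wells and 100% = median of geldanamycin control wells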
Jurkat NFkB conf – PMA/ionomycin-induced NF-kB reporter inhibitors, Jurkat retest, confirmation, T-cell NF-kB inhibitor project, cell-based, luminescence, single concentration | shares compounds with Jurkat NFkB inh | Jurkat NF-kB luciferase, 16 h | 27% of 2,700 active | inhibition, % at 4 µM;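 active means inhibition reaching about 45% at 4 µM in either replicate, limit read from the data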;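 further: plate controls were PMA/ionomycin stimulated DMSO wells for no effect and unstimulated DMSO wells for full effect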
697 NFkB conf – PMA/ionomycin-induced NF-kB reporter inhibitors, 697 retest, confirmation, B-cell NF-kB inhibitor project, cell-based, luminescence, single concentration | shares compounds with 697 NFkB inh | 697 B-cell NF-kB luciferase, 16 h | inhibition, % at 4 µM | 35% of 2,000 active | AID 449746, 2010; in the data active means inhibition mostly above about 28%, no sharp cut-off; inactive means mostly below about 22%
* marks the source's active call; other numbers are inactive results; i = inactive; · = no result shown.

SMILES	Shn3 3UTR inh	Beta cell apopt	697 NFkB inh	Jurkat NFkB inh	Calb FLC	Jurkat NFkB conf	697 NFkB conf
CCN1/C(=C/c2ccc3cc(C)ccc3[n+]2CC)Sc2ccccc21	84	115*	86*	96*	·	69*	49*
O=C(CCN1C(=O)S/C(=C\c2ccccc2)C1=O)NC1CCS(=O)(=O)C1 (configuration not stated)	5	-3	13	-2	-6	·	·
Cc1nc(Nc2c(Cl)cccc2Cl)sc1C(=O)Nc1ccccc1	-8	0	37*	6	5	·	36*
CCN(CC)S(=O)(=O)c1ccc(C2=NOC3(C2)N(C)c2ccccc2C3(C)C)cc1 (configuration not stated)	45	12	-483	-72	4	·	i
c1ccc2sc(Sc3ncnc4sccc34)nc2c1	-13	-44	63*	98*	-13	53*	60*
COc1ccc(NC(=O)c2nnn(Cc3cccc(F)c3)c2N)c(OC)c1	52	11	35*	16	1	·	39*
Cc1cc(C)nc(SC2=CS(=O)(=O)c3ccccc32)n1	32	-36	0	50	-9	·	·
CCCCCn1c(=O)[nH]c2cc(C(=O)O)ccc2c1=O	13	-4	-5	-7	-16	·	·
O=[N+]([O-])c1ccc(N=Nc2ccc(O)cc2O)cc1	5	67	63*	59*	10	-12	-45
Nc1nc2ccc(Cl)cc2c2nc(-c3ccco3)nn12	·	11	36*	15	-5	·	28*
c1ccc2sc(Nc3nc4cc5c(cc4s3)OCO5)nc2c1	-80	5	-290	-148	-11	·	-324
CCc1cc2c(Sc3nc4ccccc4s3)ncnc2s1	54	-38	83*	100*	1	96*	64*
COc1cc(C#N)c(NC(=S)N2CCN(C(=O)c3ccco3)CC2)cc1OC	-12	·	·	·	·	·	·
COCCNC(=O)C(c1ccc(Cl)cc1)N(C(=O)Cn1nnc2ccccc21)c1cccnc1 (configuration not stated)	-30	2	-3	-3	19	·	·
CN(C)CCCn1c2c(c(SCC(=O)Nc3ccc4c(c3)OCCO4)nc1=O)CCC2	-10	-6	-11	-2	8	·	·
Cc1cc(C)nc(OC(C(=O)O)C(OCCc2ccccc2)(c2ccc(F)cc2)c2ccc(F)cc2)n1 (configuration not stated)	13	-1	9	-4	28	·	·
c1ccc(-c2csc(Nc3ncccn3)n2)cc1	-96	-3	-245	-212	-9	-105	·
O=C(Nc1ccc(C#Cc2ccccc2)cc1)C1CC1	16	7	i	-277	-32	-141	i
O=C(OC(C(=O)NCc1ccccc1)c1ccccc1F)c1ccco1 (configuration not stated)	-33	-4	14	12	-2	·	·
Cc1cccnc1Nc1nc(-c2ccccn2)cs1	28	101*	-347	81*	-5	8	-175
c1ccc2oc(-c3csc(N4CCOCC4)n3)cc2c1	-20	0	-216	-221	-18	-23	·
COc1cc(-c2c(-c3cc(OC)c(OC)c(OC)c3)noc2C)ccc1F	·	63	-280	71*	-7	47*	-162
Cc1ccccc1-c1nc2sc3c(c2c(=O)n1N)CCCC3	-57	·	-276	-100	4	·	-229
Cc1cccnc1Nc1nc(-c2ccccc2)cs1	-99	·	-252	-152	-45	-93	-232
COc1ccc(-[n+]2c(C)cc(/C=C3\Sc4ccccc4N3C)cc2C)cc1	88*	116*	100*	86*	-6	27	-22
O=C(N/N=C/c1ccc(F)cc1)c1c(O)c2ccccc2[nH]c1=O	-35	-2	-1	-7	-3	·	·
Cc1ccc(Nc2nc(-c3c(C)nc4ccccn34)cs2)cc1	52	·	-396	83*	50	62*	-54
Cc1cc(Br)cn2c(Cc3ccccc3)c(-c3ccc(F)cc3)nc12	3	·	·	·	·	·	·
CCC(=O)N1CCN(c2ccnc3cc(Cl)ccc23)CC1	-41	-4	14	11	2	·	·
